Among all 5,500 compounds or so, about 2,000 (36%) were called active. Another 18% or so got no clear call; they are omitted. No stated cut-off is given here; in the data, active means normalized growth mostly below about 0.91 (no sharp cut-off); inconclusive means no clear call, values can overlap the other calls; inactive means mostly above about 0.92. The list shows a part of the results.
Experiment: chemical genetic growth profiling, strain panel (AID 1159580);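 further: tested at 20 µM; growth read once vehicle control cultures reached saturation at 30 °C; 1 = growth at the plate median or of vehicle wells; lower values mean less growth of the strain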
Details: growth OD

Measured: normalized growth

Cn1c([N+](=O)[O-])cnc1COC(N)=O
inactive: S. cerevisiae deletion strains, locus YJR075W, strain HOC1, hits give low values 1.02 | S. cerevisiae deletion strains, locus YKL009W, strain mrt4, hits give low values 1.01 | S. cerevisiae deletion strains, locus YKL068W, hits give low values 0.991 | S. cerevisiae deletion strains, locus YKL085W, strain MDH1 (second series), hits give low values 0.994 | S. cerevisiae deletion strains, locus YKL085W, strain MDH1, hits give low values 0.994 | S. cerevisiae deletion strains, locus YKL160W, strain elf1, hits give low values 1.02 | S. cerevisiae deletion strains, locus YKL190W, strain CNB1, hits give low values 1 | S. cerevisiae deletion strains, locus YKR001C, strain vps1, hits give low values 0.976 | S. cerevisiae deletion strains, locus YKR026C, strain gcn3, hits give low values 0.998 | S. cerevisiae deletion strains, locus YKR091W, strain srl3, hits give low values 0.998 | S. cerevisiae deletion strains, locus YLL001W, strain dnm1, hits give low values 1.03 | S. cerevisiae deletion strains, locus YLL026W, hits give low values 1 | S. cerevisiae deletion strains, locus YLL041C, strain sdh2, hits give low values 0.993 | S. cerevisiae deletion strains, locus YLR027C, strain aat2, hits give low values 1.01 | S. cerevisiae deletion strains, locus YLR039C, strain RIC1, hits give low values 1.02 | S. cerevisiae deletion strains, locus YLR058C, strain SHM2, hits give low values 1.01 | S. cerevisiae deletion strains, locus YLR102C, strain apc9, hits give low values 0.986 | S. cerevisiae deletion strains, locus YLR113W, strain HOG1, hits give low values 1.03 | S. cerevisiae deletion strains, locus YLR221C, strain rsa3, hits give low values 0.978 | S. cerevisiae deletion strains, locus YLR258W, strain gsy2, hits give low values 1.02 | S. cerevisiae deletion strains, locus YLR262C, strain YPT6 (second series), hits give low values 1 | S. cerevisiae deletion strains, locus YLR262C, strain YPT6, hits give low values 1.05 | S. cerevisiae deletion strains, locus YLR268W, strain sec22, hits give low values 0.991 | S. cerevisiae deletion strains, locus YLR320W, strain mms22, hits give low values 0.983 | S. cerevisiae deletion strains, locus YLR330W, strain CHS5, hits give low values 1.01 | S. cerevisiae deletion strains, locus YLR342W, strain FKS1 (second series), hits give low values 0.982 | S. cerevisiae deletion strains, locus YLR342W, strain FKS1, hits give low values 0.998 | S. cerevisiae deletion strains, locus YLR357W, strain rsc2, hits give low values 0.989 | S. cerevisiae deletion strains, locus YLR370C, strain arc18, hits give low values 1.02 | S. cerevisiae deletion strains, locus YLR371W, strain rom2, hits give low values 0.988 | S. cerevisiae deletion strains, locus YLR384C, strain iki3, hits give low values 1 | S. cerevisiae deletion strains, locus YLR418C, strain cdc73, hits give low values 0.962 | S. cerevisiae deletion strains, locus YML016C, strain PPZ1, hits give low values 1 | S. cerevisiae deletion strains, locus YML032C, strain rad52, hits give low values 0.984 | S. cerevisiae deletion strains, locus YML120C, strain ndi1, hits give low values 0.999 | S. cerevisiae deletion strains, locus YML124C, strain tub3, hits give low values 0.99 | S. cerevisiae deletion strains, locus YMR058W, strain fet3, hits give low values 1.01 | S. cerevisiae deletion strains, locus YMR078C, strain ctf18, hits give low values 0.983 | S. cerevisiae deletion strains, locus YMR125W, strain sto1, hits give low values 0.991 | S. cerevisiae deletion strains, locus YMR129W, hits give low values 1.01 | S. cerevisiae deletion strains, locus YMR205C, strain PFK2, hits give low values 0.982 | S. cerevisiae deletion strains, locus YMR223W, strain ubp8, hits give low values 0.994 | S. cerevisiae deletion strains, locus YMR231W, strain pep5, hits give low values 1.01 | S. cerevisiae deletion strains, locus YMR263W, strain SAP30, hits give low values 1.01 | S. cerevisiae deletion strains, locus YMR307W, strain GAS1, hits give low values 0.981 | S. cerevisiae deletion strains, locus YNL067W, strain RPL9B, hits give low values 1.01 | S. cerevisiae deletion strains, locus YNL071W, strain lat1, hits give low values 1 | S. cerevisiae deletion strains, locus YNL153C, strain GIM3, hits give low values 1.01 | S. cerevisiae deletion strains, locus YNL183C, strain NPR1, hits give low values 0.957 | S. cerevisiae deletion strains, locus YNL209W, strain ssb2, hits give low values 1.01 | S. cerevisiae deletion strains, locus YNL233W, strain BNI4, hits give low values 1.01 | S. cerevisiae deletion strains, locus YNL248C, strain rpa49, hits give low values 0.995 | S. cerevisiae deletion strains, locus YNL250W, strain rad50, hits give low values 0.986 | S. cerevisiae deletion strains, locus YNL271C, strain bni1, hits give low values 0.978 | S. cerevisiae deletion strains, locus YNL298W, strain CLA4, hits give low values 0.988 | S. cerevisiae deletion strains, locus YNL307C, strain MCK1, hits give low values 0.984 | S. cerevisiae deletion strains, locus YNL322C, strain KRE1 (second series), hits give low values 1.02 | S. cerevisiae deletion strains, locus YNR049C, strain mso1, hits give low values 1.01 | S. cerevisiae deletion strains, locus YNR052C, strain pop2, hits give low values 0.989 | S. cerevisiae deletion strains, locus YOL006C, strain TOP1, hits give low values 1.05 | S. cerevisiae deletion strains, locus YOL012C, strain htz1 0.743 | S. cerevisiae deletion strains, locus YOL147C, strain pex11, hits give low values 0.981 | S. cerevisiae deletion strains, locus YOR001W, strain rrp6, hits give low values 0.963 | S. cerevisiae deletion strains, locus YOR061W, strain CKA2, hits give low values 1.01 | S. cerevisiae deletion strains, locus YOR069W, strain VPS5, hits give low values 1 | S. cerevisiae deletion strains, locus YOR070C, strain gyp1, hits give low values 0.996 | S. cerevisiae deletion strains, locus YOR080W, strain dia2, hits give low values 1.01 | S. cerevisiae deletion strains, locus YOR083W, strain WHI5, hits give low values 1.03 | S. cerevisiae deletion strains, locus YOR106W, strain vam3, hits give low values 1.03 | S. cerevisiae deletion strains, locus YOR136W, strain idh2, hits give low values 0.978 | S. cerevisiae deletion strains, locus YOR144C, strain elg1, hits give low values 0.972 | S. cerevisiae deletion strains, locus YOR184W, strain ser1, hits give low values 1.01 | S. cerevisiae deletion strains, locus YOR231W, strain MKK1, hits give low values 0.997 | S. cerevisiae deletion strains, locus YOR265W, strain rbl2, hits give low values 1 | S. cerevisiae deletion strains, locus YOR270C, strain vph1, hits give low values 1 | S. cerevisiae deletion strains, locus YOR290C, strain snf2, hits give low values 1.03 | S. cerevisiae deletion strains, locus YOR316C, strain cot1, hits give low values 0.993 | S. cerevisiae deletion strains, locus YPL051W, strain arl3, hits give low values 1.03 | S. cerevisiae deletion strains, locus YPL078C, strain atp4, hits give low values 1.03 | S. cerevisiae deletion strains, locus YPL106C, strain sse1, hits give low values 1.02 | S. cerevisiae deletion strains, locus YPL240C, strain hsp82, hits give low values 1.01 | S. cerevisiae deletion strains, locus YPL241C, strain CIN2, hits give low values 1.01 | S. cerevisiae deletion strains, locus YPL256C, strain CLN2, hits give low values 0.999 | S. cerevisiae deletion strains, locus YPR119W, strain clb2, hits give low values 0.981 | S. cerevisiae deletion strains, locus YPR141C, strain kar3, hits give low values 0.983 | S. cerevisiae deletion strains, locus YPR163C, strain tif3, hits give low values 0.99 | S. cerevisiae deletion strains, locus YPR167C, strain met16, hits give low values 0.992 | S. cerevisiae deletion strains, strain wtn01, hits give low values 0.984 | S. cerevisiae strains, strain wild type, hits give low values 1.01
